Measles CPE: compounds protecting cells from measles virus cytopathic effect, primary screen, measles RdRp inhibitor project, single point, MLSMR library, absorbance; AID 841, 2007; Measles virus-infected cells, CPE protection; 1.5% of 140,000 active; protection (pct of control), % at 4 µM; in the data active = protection mostly above about 24%, no sharp cut-off; inactive = mostly below about 26%
CYP2C19 inh: blockers of cytochrome P450 2C19 activity – biochemical, luminescence, ADME assay, primary screen. inhibition, % at 5 µM. CYP2C19 Supersomes, luciferin-H EGE luminescence, 30 min. AID 778, 2007. P33261. 21% of 96,000 active;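 active = CYP2C19 inhibition above a set limit at 5 µM in the primary screen, cut at about 50% in these data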;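 also: plate controls were negative control wells for no effect and 2.5 mM tranylcypromine positive control for full effect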
Target sequence (P33261 whole entry, looked up): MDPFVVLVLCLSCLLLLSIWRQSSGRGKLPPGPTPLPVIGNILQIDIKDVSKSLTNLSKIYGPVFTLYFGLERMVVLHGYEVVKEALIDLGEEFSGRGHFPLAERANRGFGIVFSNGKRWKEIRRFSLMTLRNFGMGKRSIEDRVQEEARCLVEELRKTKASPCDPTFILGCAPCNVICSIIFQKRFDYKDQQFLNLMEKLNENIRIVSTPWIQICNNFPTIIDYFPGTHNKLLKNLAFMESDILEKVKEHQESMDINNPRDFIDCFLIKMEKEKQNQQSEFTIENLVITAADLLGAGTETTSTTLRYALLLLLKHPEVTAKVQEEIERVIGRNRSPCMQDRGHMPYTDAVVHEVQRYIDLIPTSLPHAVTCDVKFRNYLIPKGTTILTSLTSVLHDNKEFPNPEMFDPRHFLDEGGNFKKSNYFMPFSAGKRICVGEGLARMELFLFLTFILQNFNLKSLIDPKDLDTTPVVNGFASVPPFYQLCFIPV
CYP2C19 act: human CYP2C19 activators, primary screen, biochemical, luminescence; 96,000 tested, under 10 active; activation factor at 5 µM; recombinant CYP2C19, luciferin-H EGE luminescence; active compounds read high; 0 = fully inhibited enzyme, 1 = untreated enzyme; Cytochrome P450 2C19 (Homo sapiens), P33261;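 active = activation factor of at least 2 at 5 µM in the primary screen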;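 also: 0 = wells with 2.5 mM tranylcypromine and 1 = vehicle-only wells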
CYP2C9 act: human CYP2C9 activators, primary screen, biochemical, luminescence; Cytochrome P450 2C9 (Homo sapiens), P11712; recombinant CYP2C9, luciferin-H conversion; active compounds read high; factor 1 = untreated enzyme, 0 = blocked; activation factor at 5 µM; 1.4% of 96,000 active; AID 1024, 2008;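 active = activation factor of 2 or more for CYP2C9 at a 5 µM dose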;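 also: 0 = sulfaphenazole-blocked wells and 1 = vehicle-only wells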
CYP2C9 inhib: blockers of cytochrome P450 2C9 activity – biochemical, luminescence, ADME assay, primary screen; P11712; CYP2C9 Supersomes, luciferin-H conversion; AID 777, 2007; inhibition, % at 5 µM; 20% of 96,000 active;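 active = blocking of liver enzyme CYP2C9 beyond about 50% at 5 µM, limit read from the data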
* = called active by the depositor; · = not tested or not shown. The list is not random: actives were taken first. Their share in the collection is about 22%.

SMILES	Measles CPE	CYP2C19 inh	CYP2C19 act	CYP2C9 act	CYP2C9 inhib
O=C(COc1ccc(Br)cc1)N1CCC(c2ccccc2)C1 (stereo unspecified)	0	88*	0.1	0.9	14
COc1cc(CNC(=O)c2ccc(Cn3nc(C)c(Cl)c3C)o2)cc(OC)c1	10	62*	0.4	1.2	-21
CSCCC1C(C#N)=C(N)Oc2n[nH]c(-c3cccs3)c21 (stereo unspecified)	9	37	0.6	0.4	55*
COc1ccc(NC(=O)C(c2ccccc2)N(C)C(=O)c2ccc(=O)[nH]c2)cc1 (stereo unspecified)	31*	·	·	·	·
O=C(CSc1nnc(-c2cccs2)n1-c1ccccc1)N1CCCC1	15	11	0.9	0.8	18
COc1ccc(CC(=O)OCc2nnc(C3COc4ccccc4O3)o2)cc1OC (stereo unspecified)	6	·	·	·	·
CCOc1ccc(N(CC(N)=O)S(=O)(=O)c2ccc(F)cc2)cc1	6	37	0.6	0.9	12
COc1ccc(CNC(=O)Cc2csc(Nc3nc(=S)[nH]c4ccccc34)n2)cc1	19	66*	0.3	0.1	86*
CN(C)S(=O)(=O)N1CCC(CCCC2CCN(S(=O)(=O)N(C)C)CC2)CC1	28	-13	1.1	1.1	-5
COc1ccc(-c2nc(CCNC(=O)c3ccco3)cs2)cc1OC	3	33	0.7	0.5	54*
CC1=C(C(=O)OC(C)C)C(/C=C/c2ccccc2)NC(=O)N1 (stereo unspecified)	·	-14	1.1	1.1	-12
CCOc1cc(C2Nc3ccccc3C(=O)N2c2ccccc2)ccc1O (stereo unspecified)	3	62*	0.4	0	96*
Cc1ccc(C(=O)COC(=O)CCc2nc3ccccc3[nH]c2=O)cc1C	17	-22	1.2	1.1	-12
COc1ccc2c(c1)nc(SCC(=O)c1cccs1)n2C	27	51*	0.5	0.8	24
COc1ccc(N2CCN(C(=O)NC34CC5CC(CC(C5)C3)C4)CC2)cc1	24	63*	0.4	0.4	59*
CN(CC(=O)Nn1cnnc1)S(=O)(=O)c1cc(Cl)ccc1Cl	19	81*	0.2	0.1	87*
CC(=O)Nc1ccc(-c2nc(C)c(C(C)=O)n2O)cc1	20	5	1	1	0
Cc1occc1C(=O)Nc1ccc2ccccc2c1	5	39	0.6	0.7	30
COCc1nc2ccccc2n1Cc1ccc(Br)cc1	5	100*	0	0.1	90*
CCn1cc(C(=O)NCc2ccco2)c(=O)c2cc(S(=O)(=O)N3CCCCCC3)ccc21	·	49	0.5	0.1	86*
Cc1ccc(S(=O)(=O)n2nc(-c3ccco3)nc2SCc2ccccc2)cc1	7	55*	0.5	0.3	70*
Cc1occc1-c1nnc(SCC(=O)N2CCOCC2)n1CCc1ccccc1	18	-5	1	1	-4
Cc1cc(/C=C(/C#N)c2nc3ccccc3[nH]2)c(C)n1-c1cccc([N+](=O)[O-])c1	11	40	0.6	0.2	81*
C#CCOC(=O)CCCNc1ccc([N+](=O)[O-])cc1[N+](=O)[O-]	16	62*	0.4	0.4	58*
CC1CCc2nn(CC(=O)NCCCN3CCCC3=O)cc2C1 (stereo unspecified)	13	13	0.9	1	-4
SMILES	Measles CPE	CYP2C19 inh	CYP2C19 act	CYP2C9 act	CYP2C9 inhib
COc1ccc(Cl)cc1CN1CCN(c2nc(C)cc(C)c2C#N)CC1	7	92*	0.1	0.2	79*
CCOC(=O)CSc1nnnn1-c1cc(OC)ccc1OC	4	71*	0.3	0.4	65*
Cc1cc(C)n2nc(-c3ccc(F)cc3)nc2n1	23*	6	0.9	0.9	7
CCOC(=O)c1sc(NC(=O)c2ccc(S(=O)(=O)N3CCOCC3)cc2)nc1-c1ccccc1	12	·	·	·	·
CC1CCCCN1CC(=O)Nc1ccc(Oc2ccccc2)cc1 (stereo unspecified)	9	12	0.9	0.8	24
COc1ccc(CNc2ncnc3cc(OC)c(OC)cc23)cc1	5	10	0.9	1	-3
Cc1ccc(C(=O)NCCc2csc(-c3cccnc3)n2)cc1	10	47	0.5	0.4	63*
COc1ccc(C(=O)NCCn2ccc3ccccc32)cc1	17	78*	0.2	1.2	-20
CCCCOC(=O)CSc1nnc(-c2cc(OC)c(OC)c(OC)c2)o1	11	13	0.9	0.8	20
Nc1nc(SCC(=O)C23CC4CC(CC(C4)C2)C3)n[nH]1	3	45	0.6	0.5	53*
CSc1cccc(NC(=O)C(C)Sc2ccc(C)cc2)c1 (stereo unspecified)	3	70*	0.3	0.3	67*
Brc1ccc(-c2nnc(SCCC3OCCCO3)o2)cc1	22	40	0.6	0.9	13
O=C(Nc1ccc2c(c1)OCO2)C1CCCCN1S(=O)(=O)c1ccc(F)cc1 (stereo unspecified)	7	100*	0	0.4	63*
Nc1c(C(=O)c2ccccc2)oc2ccc(Br)cc12	2	70*	0.3	0.5	49
CCCn1c(SCC(=O)N2CCCc3ccccc32)nc2c1c(=O)n(C)c(=O)n2C	·	31	0.7	0.2	79*
CCOC(=O)C1=C(N)OC2=C(C(=O)CC(C)(C)C2)C1c1cccnc1 (stereo unspecified)	8	76*	0.2	0.3	71*
N#Cc1ccc(C23CC4CC(CC(C4)C2)C3)[nH]c1=O	14	10	0.9	1	-3
O=C(O)Cn1cnc2ccccc2c1=O	16	-4	1	1	-3
CCn1c(SCC(=O)N2CCN(c3ccccc3)CC2)nnc1-c1c[nH]c2ccccc12	7	64*	0.4	1.1	-11
COc1cc(OC)cc(C(=O)NC(C(=O)NCCN(C)C)C23CC4CC(CC(C4)C2)C3)c1 (stereo unspecified)	12	93*	0.1	1	2
C=CCC(C)(NCc1ccccc1)c1ccco1 (stereo unspecified)	15	35	0.6	0.8	22
CCOC(=O)c1csc(NC(=O)COc2ccc(Cl)cc2Cl)n1	3	·	·	·	·
Cc1ccc(C(C)C)c(OCC(=O)Nc2ccc(N3CCN(S(C)(=O)=O)CC3)cc2)c1	12	-8	1.1	0.9	5
COc1ccc(OC)c(N(CC(N)=O)S(=O)(=O)c2ccc(OC)c(OC)c2)c1	20	78*	0.2	0.6	45
COCCCNC(=O)Nc1ccc(F)cc1F	1	0	1	1.1	-7
